High-throughput results from PubChem.
MITF primary = MITF inhibitors, primary screen, biochemical, AlphaScreen, human. AlphaScreen MITF homodimerization, bead proximity signal. inhibition, % at 2.6 µM. hit rate 0.91% among 650,000. AID 1259374, 2018; in the data active = inhibition above about 50%
GPR151 activ = activators of human GPR151, primary screen, cell-based, PathHunter beta-arrestin, luminescence; PathHunter beta-arrestin GPR151 cells; activation, % at 11.2 µM; hit rate 1% among 650,000; G-protein coupled receptor 151 (Homo sapiens), Q8TDV0; in the data active = activation above about 4.9%
TEAD-YAP block = TEAD-YAP interaction inhibition, primary screen, TEAD-YAP interaction inhibitor project, luminescence, HEK-TIYL cells | AID 1259422, 2018 | inhibition, % at 9.12 µM | TEAD-Gal4/YAP UAS-luciferase luminescence | hit rate 1.4% among 640,000; in the data active = inhibition above about 32%
FBW7 act = FBW7 E3 ligase activators, primary screen, biochemical, AlphaScreen, human. F-box/WD repeat-containing protein 7 (Homo sapiens), Q969H0. AlphaScreen FBW7–phospho-cyclin E peptide binding, activator screen. normalized activity (activation), % at 26.1 µM. hit rate 0.13% among 650,000; in the data active = normalized activity above about 1.9%;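 note: purified mutant Fbw7 with reduced substrate affinity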
Target sequence (Q969H0 whole entry, looked up): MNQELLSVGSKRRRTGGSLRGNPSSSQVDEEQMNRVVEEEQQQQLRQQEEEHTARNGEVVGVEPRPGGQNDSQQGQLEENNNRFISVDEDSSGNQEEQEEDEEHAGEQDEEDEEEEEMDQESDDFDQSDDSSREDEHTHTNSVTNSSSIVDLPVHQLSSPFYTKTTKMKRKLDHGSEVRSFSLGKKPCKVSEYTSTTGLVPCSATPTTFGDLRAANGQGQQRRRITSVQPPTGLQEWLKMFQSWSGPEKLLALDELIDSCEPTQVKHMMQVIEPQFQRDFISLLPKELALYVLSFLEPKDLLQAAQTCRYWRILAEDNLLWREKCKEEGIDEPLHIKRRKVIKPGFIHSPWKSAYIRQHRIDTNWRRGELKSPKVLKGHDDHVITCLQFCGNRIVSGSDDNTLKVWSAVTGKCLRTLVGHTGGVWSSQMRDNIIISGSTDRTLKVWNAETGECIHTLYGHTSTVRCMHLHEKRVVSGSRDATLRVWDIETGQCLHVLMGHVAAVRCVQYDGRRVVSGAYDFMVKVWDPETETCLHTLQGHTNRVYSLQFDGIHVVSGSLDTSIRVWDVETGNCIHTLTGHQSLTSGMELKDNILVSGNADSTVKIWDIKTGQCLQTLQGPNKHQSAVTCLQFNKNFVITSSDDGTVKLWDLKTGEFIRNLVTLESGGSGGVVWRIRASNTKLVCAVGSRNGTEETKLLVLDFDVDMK
MITF inh conf = MITF inhibitors, retest of hits, confirmation, biochemical, AlphaScreen, triplicate. shares compounds with MITF primary. AlphaScreen MITF homodimerization, biotin/His-MITF beads. inhibition, % at 2.6 µM. hit rate 16% among 4,700. AID 1259372, 2018;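 active = inhibition above a cutoff derived from the DMSO control wells, cut at about 28% in these data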;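 note: inhibitors lower the bead chemiluminescence by keeping MITF from dimerizing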
AlphaScreen DR = AlphaScreen optical interference compounds, dose response, counter-screen, biochemical, HTS. shares compounds with MITF primary. AlphaScreen optical interference counterscreen, cell-free. IC50, µM. hit rate 6% among 480; call rule not given here
AS interf ctr = AlphaScreen optical interference compounds, counter-screen for MITF inhibitor project, biochemical, triplicate; shares compounds with MITF primary; LysRS AlphaScreen counterscreen, signal interference; inhibition, % at 2.6 µM; hit rate 7.6% among 4,700; AID 1259376, 2018;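 active = inhibition above a cutoff derived from the DMSO control wells, cut at about 30% in these data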
Each line names hits and unclear results; the compound was inactive in the other large screens (follow-up assays come after a bar, where shown). This is a sample that favours compounds with a hit; in the whole collection about 3.4% have one here.

O=C(NCc1ccco1)c1ccc(CS(=O)c2ccc(Br)cc2)o1 (stereo not drawn)	MITF primary 77 | MITF inh conf inactive | AS interf ctr inactive
OCCCNc1ccc2ncc(-c3ccccc3Cl)n2n1	MITF primary 85 | MITF inh conf inactive | AS interf ctr inactive
CCc1ccccc1NC(=O)CC1Sc2ccc(C(F)(F)F)cc2NC1=O (stereo not drawn)	none
CC(C)C[C@H]1C(=O)N2CCN(C(=O)NC3CCCCC3)C[C@@H]2C(=O)N1C	MITF primary 70 | MITF inh conf 71 | AlphaScreen DR inactive | AS interf ctr inactive
Cc1ccc(-c2cc3ncc(C#N)c(-c4cccc(C)c4)n3n2)cc1	none
O=C(CN1CCCCCC1)Nc1ccc(N2CCCC2)cc1	MITF primary 53 | MITF inh conf inactive | AS interf ctr inactive
COc1ccc(OC)c(CN2CCN(Cc3cccnc3)CC2)c1	MITF primary 82 | MITF inh conf inactive | AS interf ctr inactive
Cn1cccc(C(=O)N2CCN(CCn3cccn3)CC2)c1=O	none
N#CC1=C(N)n2c(s/c(=C\c3ccco3)c2=O)=C(C#N)C1c1ccco1 (stereo not drawn)	MITF primary 56 | MITF inh conf 42 | AlphaScreen DR inactive | AS interf ctr inactive
CSc1ccc(NC(=O)C2CC23CCN(Cc2coc4ccc(C)cc4c2=O)CC3)cc1 (stereo not drawn)	none
CCOC(=O)c1ccc(NC(=S)NNC(=O)C(C)Oc2ccc(C)cc2[N+](=O)[O-])cc1 (stereo not drawn)	none
Cc1cccc(OCCCC(=O)Nc2nccs2)c1	none
CN(C)CCCN(CCCN(C)C)Cc1ccc(F)c(Br)c1	MITF primary 52.9 | MITF inh conf inactive | AS interf ctr inactive
CC(C)n1c(=O)n(Cc2ccccn2)c2cccnc21	none
COc1cccc2cc(C(=O)N3CCC(Cn4cnc5ccccc54)CC3)oc12	MITF primary 60 | MITF inh conf inactive | AS interf ctr inactive
CSc1ccc(CC(=O)NCC2CCC3(CCN(Cc4ccccn4)CC3)O2)cc1 (stereo not drawn)	MITF primary 69.4 | MITF inh conf inactive | AS interf ctr inactive
COc1ccc(CCN2C(=O)CC(C(=O)Nc3ccc(C(=O)O)cc3)SC2=Nc2ccc(F)cc2)cc1OC (stereo not drawn)	none
COc1cc(OC)cc(C(=O)N2CCN(Cc3ccc(C(F)(F)F)cc3)CC2)c1	MITF primary 52 | MITF inh conf inactive | AS interf ctr inactive
COc1ccccc1N1CCN(C(CC(C)C)c2nnnn2CC2CCCO2)CC1 (stereo not drawn)	none
O=C(CN1CCN(Cc2nc(-c3ccco3)cs2)CC1)N1CCCC1	MITF primary 60 | MITF inh conf inactive | AS interf ctr inactive
Cc1cccc(NC(=O)C2C3C=CC(C4CC34)C2C(=O)O)c1C (stereo not drawn)	MITF primary 55 | MITF inh conf inactive | AS interf ctr inactive
CCN1CCN(CCCCOc2ccc(C)cc2C)CC1	MITF primary 59 | MITF inh conf inactive | AS interf ctr inactive
O=[N+]([O-])c1ccc(Sc2nnc3ccccn23)c(Cl)c1	none
CCOC(=O)c1c(-c2ccc(C)o2)csc1NC(=O)CN1CCCCC1C (stereo not drawn)	MITF primary 57 | MITF inh conf inactive | AS interf ctr 39
O=C(N/N=C/C=C/c1ccco1)c1ccncc1	MITF primary 67 | MITF inh conf 76 | AlphaScreen DR inactive | AS interf ctr inactive
CCCCN(C)c1nc(N)c([N+](=O)[O-])c(N2CCOCC2)n1	none
COc1ccc2c(c1)sc(=N)n2CCCS(=O)(=O)O	none
Cc1nc(SCc2ccc(Cl)c(Cl)c2)n[nH]1	none
Cc1cc(Br)ccc1OCC(=O)Nc1ccc(C(N)=O)cc1	none
COc1cc(/C=C/C(=O)OCC(=O)Nc2ccc([N+](=O)[O-])cc2C#N)ccc1O	MITF primary 71.8 | MITF inh conf inactive | AS interf ctr inactive
Cc1cccc(OCC(=O)N(C)CCc2ccccn2)c1	MITF primary 62 | MITF inh conf inactive | AS interf ctr inactive
CSc1ncc(Cl)c(C(=O)N2CCN(C)CC2)n1	none
